Each structure is given as a SMILES string.

In the assay the target is PEG-3 (UniProt Q6IN02). Nature of the assay: inhibition of PEG-3 promoter-driven reporter – cell-based, HeLa, luciferase, CREF/GAPDH counter-screen panel, dose response (AID 624167). The conditions noted are these: CREF/GAPDH counter-screens; HeLa PEG-Prom luciferase reporter, overnight, run 2, dose range 1, at 100 µM (top of the series) unless noted. In general terms: A counterscreen serves to expose hits that act by an unwanted route or on another target.
Chain of PEG-3 (Q6IN02 whole entry, looked up): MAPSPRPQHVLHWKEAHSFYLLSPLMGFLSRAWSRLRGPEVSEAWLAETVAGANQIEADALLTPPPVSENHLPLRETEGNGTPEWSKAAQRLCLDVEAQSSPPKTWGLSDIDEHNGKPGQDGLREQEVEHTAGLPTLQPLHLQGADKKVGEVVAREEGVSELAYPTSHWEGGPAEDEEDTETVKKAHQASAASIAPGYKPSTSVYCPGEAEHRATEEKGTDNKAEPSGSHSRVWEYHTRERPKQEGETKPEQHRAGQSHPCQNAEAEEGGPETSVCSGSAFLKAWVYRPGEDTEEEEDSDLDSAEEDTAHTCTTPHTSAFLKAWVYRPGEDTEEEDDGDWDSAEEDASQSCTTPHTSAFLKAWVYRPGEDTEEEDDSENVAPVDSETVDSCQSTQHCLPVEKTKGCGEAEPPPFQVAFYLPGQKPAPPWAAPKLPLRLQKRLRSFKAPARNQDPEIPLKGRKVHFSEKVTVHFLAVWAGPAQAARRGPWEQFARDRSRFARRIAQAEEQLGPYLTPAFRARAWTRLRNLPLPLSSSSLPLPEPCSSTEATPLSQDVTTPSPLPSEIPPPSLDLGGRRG
One may read the inhibition as the change of the read-out against control, counted positive when it falls. Consider `COc1ccccc1CN(C)C(=O)c1cc(-c2cccs2)nc2ccccc12`, for which the inhibition was found to be 98.8%. With `CN(C)CCNc1ncnc2c1ncn2[C@H]1CN(Cc2ccc(-c3ccccc3)cc2)C[C@@H](CO)O1` the figure was 101%. With `c1cc2c3c(cccc3c1)NC1(CCC3(CC1)Nc1cccc4cccc(c14)N3)N2` the figure was 102%; with `CCOC(=O)c1cnc2c(cnn2C)c1NCCCN(C)C`, 88.6%; with `O=S(=O)(c1cccs1)N1CCN(c2ccnc3cc(Cl)ccc23)CC1`, 90.7%. The value for `CCCCCCCCCC[N+](C)(C)CC/C=C1/c2ccccc2Sc2ccc(Cl)cc21` was 101%; that for `Cc1ccc(C(=O)N/C(=C\c2ccc(-c3cccc([N+](=O)[O-])c3)o2)C(=O)NCCCN(C)C)cc1` was 98.8%. Regarding `NC(=O)c1nsc(C(=O)N(c2ccccc2F)C(C(=O)NCc2ccccc2)c2ccc(O)cc2)c1N` (stereo not given), the inhibition was found to be 99.3%. With `CCOc1cc(CNCCO)cc(Br)c1OCc1ccccc1Cl` the figure was 99.1%; with `COc1ccc(CN2CCN(C(=O)c3cc(-c4cccnc4)nc4ccc(Cl)cc34)CC2)c(OC)c1OC`, 83%. The value for `c1ccc(-c2cc(-c3nc4ccccc4[nH]3)c3ccccc3n2)cc1` was 88.6%; that for `O=c1c2c3c(sc2nc(N2CCNCC2)n1CCc1ccccc1)CCCCC3` was 101%; that for `Nc1c(C(=O)Nc2cccc(C(=O)O)c2)sc2nc3c(cc12)CCCC3` was 77.5%. The value for `CN1Cc2c(N3CCOCC3)nc3sc(C(=O)c4ccc(Br)cc4)c(N)c3c2CC1(C)C` was 101%; that for `COc1ccc(-c2cc(C(=O)Nc3ccccc3N3CCOCC3)c3ccccc3n2)cc1OC` was 15%; that for `c1ccc(C[C@H]2CNCCN2CCCCC2CCCCC2)cc1` was 101%. Turning to `COc1ccc(-n2ncc3c(N(C)C4CCCCC4)ncnc32)cc1`, the inhibition was 89.4%. The value for `Cc1ccc(-n2cc(CNCCCn3ccnc3C)c(-c3ccc(F)cc3)n2)cc1` was 98.7%; that for `c1ccc(CCNc2nc(-c3ccncc3)nc3ccccc23)cc1` was 47.8%; that for `COc1cccc(NC(=O)CN(C)C(=O)c2cccnc2Nc2cccc(C(F)(F)F)c2)c1` was 102%. With `CSc1ccc(CN(C)C(=O)C(Cc2ccccc2)NC(=O)c2ccccc2)cc1` (stereo not given) the figure was 96.7%; with `C/C(=N\N=C(N)N)c1ccc(Cl)c(Cl)c1`, 101%. Consider `CCN1CCCC1CN(Cc1cc2ccc(C)cc2[nH]c1=O)C(=S)Nc1ccc(OC)cc1` (stereo not given), for which the inhibition was determined as 99.5%. The value for `Cc1c(C#N)c(N)nc2c3c(sc12)NC(=O)CC3c1ccc(Cl)cc1` (stereo not given) was 100%; that for `CCN(CC)CCN1CCN(c2cncc(-c3ccc4ccccc4c3)n2)CC1` was 102%.

The values are drawn from PubChem BioAssay.
